This is part of a sample that, as a whole, favours compounds with a hit. Of some 83,000 tested, about 20% had one in any assay.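 In brief: 96-well plates, 48 h treatment, single concentration, percent growth endpoint.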 Activity calls are given as the source filed them. How the source made its calls: active means growth percent below 10; inactive means the rest.
What was measured:
Experiment in all cases: NCI-60 one-dose screen, 48 h (100 = growth as untreated, 0 = no growth, -100 = all killed)
Details in all cases: 10 µM unless noted
SR leukemia = system: SR leukemia
RPMI-8226 leukemia = system: RPMI-8226 leukemia
OVCAR-8 ovarian = system: OVCAR-8 ovarian
OVCAR-5 ovarian = system: OVCAR-5 ovarian
OVCAR-4 ovarian = system: OVCAR-4 ovarian
SK-OV-3 ovarian = system: SK-OV-3 ovarian
IGROV1 ovarian = system: IGROV1 ovarian
OVCAR-3 ovarian = system: OVCAR-3 ovarian
HS 578T breast = system: HS 578T breast
NCI/ADR-RES ovarian = system: NCI/ADR-RES ovarian
T-47D breast = system: T-47D breast
BT-549 breast = system: BT-549 breast
MDA-MB-435 melanoma = system: MDA-MB-435 melanoma
SW-620 colon = system: SW-620 colon
MCF7 breast = system: MCF7 breast
HCT-116 colon = system: HCT-116 colon
HCC-2998 colon = system: HCC-2998 colon
KM12 colon = system: KM12 colon

Measured: growth

COc1ccc(C2CC(c3cccc(Nc4ccncc4)c3)=NN2c2ccccc2)cc1 (stereo not given)
inactive: OVCAR-8 ovarian 20.5% | OVCAR-5 ovarian 79.7% | OVCAR-4 ovarian 51.8% | SK-OV-3 ovarian 67.7% | IGROV1 ovarian 43.7% | OVCAR-3 ovarian 61.3% | HS 578T breast 68.5% | NCI/ADR-RES ovarian 69.9% | T-47D breast 68.9%
active: SR leukemia 2.73% | RPMI-8226 leukemia -6.86% | BT-549 breast -16.1% | MDA-MB-435 melanoma -57% | SW-620 colon -72.2% | MCF7 breast 8.74% | HCT-116 colon 1.38% | HCC-2998 colon -52.5%

NC(=O)c1cccc(-c2cc(C(N)=O)ccc2Cl)c1
inactive: RPMI-8226 leukemia 14.3% | OVCAR-8 ovarian 28.9% | OVCAR-5 ovarian 51.3% | OVCAR-4 ovarian 58.6% | SK-OV-3 ovarian 88.9% | IGROV1 ovarian 49.3% | NCI/ADR-RES ovarian 19% | T-47D breast 33.9% | BT-549 breast 57.9% | SW-620 colon 21.1% | MCF7 breast 23.5% | HCT-116 colon 25.4% | HCC-2998 colon 57.7% | KM12 colon 30.8%
active: SR leukemia 2.33% | OVCAR-3 ovarian -0.229% | HS 578T breast 5.29% | MDA-MB-435 melanoma -27.6%

CN1C2CCC1CN(c1cnc(C(=O)Nc3cc(F)cc4cccnc34)cn1)C2
inactive: SR leukemia 22.4% | RPMI-8226 leukemia 44.5% | OVCAR-8 ovarian 54.4% | OVCAR-5 ovarian 70.3% | SK-OV-3 ovarian 81.9% | OVCAR-3 ovarian 20.4% | HS 578T breast 54.6% | NCI/ADR-RES ovarian 42.1% | T-47D breast 36% | BT-549 breast 70.7% | MDA-MB-435 melanoma 55.9% | SW-620 colon 36.2% | HCT-116 colon 18.8% | HCC-2998 colon 83.1% | KM12 colon 76.9%
active: OVCAR-4 ovarian 8.7% | IGROV1 ovarian 6.34% | MCF7 breast 5.77%

Nc1c(C(=O)Nc2cccc3ccncc23)sc2nc3c(cc12)C(=O)CCC3
active: OVCAR-3 ovarian 3.84% | MDA-MB-435 melanoma -35%
inactive: SR leukemia 33.3% | RPMI-8226 leukemia 64.6% | OVCAR-8 ovarian 68.1% | OVCAR-5 ovarian 68.5% | OVCAR-4 ovarian 80.7% | SK-OV-3 ovarian 35.3% | IGROV1 ovarian 57.8% | HS 578T breast 21.3% | NCI/ADR-RES ovarian 68.4% | T-47D breast 48.5% | BT-549 breast 50.6% | SW-620 colon 31.1% | MCF7 breast 21.5% | HCT-116 colon 43.4% | HCC-2998 colon 77.2%

COc1ccc(Cc2nc3cc(OC)c(OC)cc3c(=O)[nH]2)cc1
inactive: SR leukemia 36.1% | RPMI-8226 leukemia 52.6% | OVCAR-8 ovarian 73.5% | OVCAR-5 ovarian 78.6% | OVCAR-4 ovarian 105% | SK-OV-3 ovarian 148% | IGROV1 ovarian 65.7% | OVCAR-3 ovarian 78.9% | HS 578T breast 77.5% | NCI/ADR-RES ovarian 74.8% | T-47D breast 96% | BT-549 breast 159% | MDA-MB-435 melanoma 87.3% | SW-620 colon 14.3% | MCF7 breast 91.6% | HCT-116 colon 72.6% | HCC-2998 colon 53.7%

CC(=O)c1c(C)[nH]c(-c2nc3ccc(N4CCN(C)CC4)cc3[nH]2)c1-c1ccccc1
active: RPMI-8226 leukemia 3.67% | HS 578T breast 9.13% | MCF7 breast 7.32%
inactive: SR leukemia 28.4% | OVCAR-8 ovarian 45.6% | OVCAR-5 ovarian 34.8% | OVCAR-4 ovarian 33.4% | SK-OV-3 ovarian 20.5% | IGROV1 ovarian 23.8% | OVCAR-3 ovarian 28.8% | NCI/ADR-RES ovarian 36.3% | T-47D breast 20.3% | BT-549 breast 81.9% | MDA-MB-435 melanoma 19.8% | SW-620 colon 54.8% | HCT-116 colon 59.6% | HCC-2998 colon 27.8%

COc1ccc(-c2nc(SCC(C)C)nc(N/N=C(/C)c3ccc(OC)c(OC)c3)c2C#N)cc1
inactive: SR leukemia 70.9% | RPMI-8226 leukemia 71.3% | OVCAR-8 ovarian 93.4% | OVCAR-5 ovarian 81.7% | OVCAR-4 ovarian 86.3% | SK-OV-3 ovarian 93.3% | IGROV1 ovarian 78.8% | OVCAR-3 ovarian 79.7% | HS 578T breast 76% | NCI/ADR-RES ovarian 90.2% | T-47D breast 54.7% | BT-549 breast 97.8% | MDA-MB-435 melanoma 87.9% | SW-620 colon 84.4% | MCF7 breast 80.6% | HCT-116 colon 96.6% | HCC-2998 colon 92.4%

COc1ccc(C(O)c2cc3c(N)c(C(=O)Nc4ccccc4)sc3nc2C)cc1 (stereo not given)
inactive: OVCAR-5 ovarian 27.1% | OVCAR-4 ovarian 42.6% | IGROV1 ovarian 12.6% | NCI/ADR-RES ovarian 13.7% | T-47D breast 51.7% | BT-549 breast 31.6% | SW-620 colon 19.3% | MCF7 breast 13.4%
active: SR leukemia -15.3% | RPMI-8226 leukemia 5.81% | OVCAR-8 ovarian 8.92% | SK-OV-3 ovarian -9.84% | OVCAR-3 ovarian -16.7% | HS 578T breast 3.96% | MDA-MB-435 melanoma -15.1% | HCT-116 colon 6.95% | HCC-2998 colon 9.2%

O=C(CSc1nc2sc3c(c2c(=O)n1Cc1ccccc1)CCCC3)N1CCN(c2ccccc2)CC1
inactive: SR leukemia 101% | RPMI-8226 leukemia 94.1% | OVCAR-8 ovarian 97.9% | OVCAR-5 ovarian 102% | OVCAR-4 ovarian 96.1% | SK-OV-3 ovarian 92.1% | IGROV1 ovarian 103% | OVCAR-3 ovarian 106% | HS 578T breast 101% | NCI/ADR-RES ovarian 94.8% | T-47D breast 80.9% | BT-549 breast 90.1% | MDA-MB-435 melanoma 101% | SW-620 colon 102% | MCF7 breast 95.5% | HCT-116 colon 85.4% | HCC-2998 colon 103% | KM12 colon 101%

COc1ccc(-c2nc(N/N=C/c3ccco3)nc(N3CCOCC3)c2C#N)cc1
inactive: SR leukemia 60.2% | RPMI-8226 leukemia 64% | OVCAR-8 ovarian 88.6% | OVCAR-5 ovarian 89.6% | OVCAR-4 ovarian 78% | SK-OV-3 ovarian 64.6% | IGROV1 ovarian 37.3% | OVCAR-3 ovarian 70.2% | HS 578T breast 80.6% | NCI/ADR-RES ovarian 86.4% | T-47D breast 54.2% | BT-549 breast 78.5% | MDA-MB-435 melanoma 91.7% | SW-620 colon 89.8% | MCF7 breast 35.2% | HCT-116 colon 89.1% | HCC-2998 colon 92.2%

O=CNc1cc(Cl)cc(Cl)c1
inactive: SR leukemia 90.3% | RPMI-8226 leukemia 99.1% | OVCAR-8 ovarian 99.8% | OVCAR-5 ovarian 97.5% | OVCAR-4 ovarian 113% | SK-OV-3 ovarian 115% | IGROV1 ovarian 103% | OVCAR-3 ovarian 123% | HS 578T breast 111% | NCI/ADR-RES ovarian 108% | T-47D breast 100% | BT-549 breast 99.4% | MDA-MB-435 melanoma 107% | SW-620 colon 103% | MCF7 breast 98.3% | HCT-116 colon 100%

NC(=O)c1ccc[n+](CC(=O)N2CCN(c3cc4c(cc3F)c(=O)c(C(=O)O)cn4C3CC3)CC2)c1
inactive: SR leukemia 32.2% | RPMI-8226 leukemia 74.3% | OVCAR-8 ovarian 92.8% | OVCAR-5 ovarian 114% | OVCAR-4 ovarian 74.8% | SK-OV-3 ovarian 117% | IGROV1 ovarian 99.4% | OVCAR-3 ovarian 69.4% | HS 578T breast 91.1% | NCI/ADR-RES ovarian 99.8% | T-47D breast 99.1% | BT-549 breast 87.3% | MDA-MB-435 melanoma 75.2% | MCF7 breast 62.4% | HCT-116 colon 37.1% | HCC-2998 colon 115%
active: SW-620 colon 6.58%

CN(Cc1ccccc1)c1nc(Cl)c(C2CC(c3ccc(Cl)cc3)=Cc3[nH][nH]c(=O)c32)s1 (stereo not given)
inactive: SR leukemia 94.2% | RPMI-8226 leukemia 92.5% | OVCAR-8 ovarian 94.5% | OVCAR-5 ovarian 97.5% | OVCAR-4 ovarian 116% | SK-OV-3 ovarian 101% | IGROV1 ovarian 88.1% | OVCAR-3 ovarian 95% | HS 578T breast 96.4% | NCI/ADR-RES ovarian 89.6% | T-47D breast 89.7% | BT-549 breast 67.7% | MDA-MB-435 melanoma 85% | SW-620 colon 99.8% | MCF7 breast 47.6% | HCT-116 colon 94.2% | HCC-2998 colon 104% | KM12 colon 103%

COc1ccc(C(=O)/C=C/c2c(OC)cc(OC)cc2OC)c(OC)c1
active: OVCAR-3 ovarian -33.3% | NCI/ADR-RES ovarian -21.9% | MDA-MB-435 melanoma -20.2%
inactive: SR leukemia 23.1% | RPMI-8226 leukemia 13% | OVCAR-8 ovarian 25.9% | OVCAR-5 ovarian 31.5% | OVCAR-4 ovarian 79.1% | SK-OV-3 ovarian 10.9% | IGROV1 ovarian 40.3% | HS 578T breast 54.1% | T-47D breast 19% | BT-549 breast 12.3% | SW-620 colon 16.6% | MCF7 breast 21.4% | HCT-116 colon 18.2% | HCC-2998 colon 41.7%

CC(C)(C)CC(C)(C)Nc1c(-c2ccc(C(F)(F)F)cc2)nc2cnccn12
inactive: SR leukemia 59.8% | RPMI-8226 leukemia 62.9% | OVCAR-8 ovarian 89.2% | OVCAR-5 ovarian 102% | OVCAR-4 ovarian 79.4% | SK-OV-3 ovarian 82.7% | IGROV1 ovarian 67.4% | OVCAR-3 ovarian 84.8% | HS 578T breast 102% | NCI/ADR-RES ovarian 81.9% | T-47D breast 74.4% | BT-549 breast 76% | MDA-MB-435 melanoma 98.8% | SW-620 colon 102% | MCF7 breast 66.5% | HCC-2998 colon 92.1%
active: HCT-116 colon -5.73%

Brc1ccc(C2CC(c3cccc(Nc4ccncc4)c3)=NN2c2ccccc2)cc1 (stereo not given)
active: SR leukemia 4.53% | SW-620 colon -33.1%
inactive: RPMI-8226 leukemia 50.5% | OVCAR-8 ovarian 77.6% | OVCAR-5 ovarian 89.3% | OVCAR-4 ovarian 70.3% | SK-OV-3 ovarian 84.4% | IGROV1 ovarian 58.3% | OVCAR-3 ovarian 80% | HS 578T breast 90.9% | NCI/ADR-RES ovarian 79.2% | T-47D breast 87.8% | BT-549 breast 84% | MDA-MB-435 melanoma 70.5% | MCF7 breast 24.5% | HCT-116 colon 77.4% | HCC-2998 colon 19.2%

COc1cc(COC(=O)CCCCC[P+](c2ccccc2)(c2ccccc2)c2ccccc2)c(OC)c2c1OCO2
inactive: OVCAR-8 ovarian 64.4% | OVCAR-5 ovarian 76.9% | OVCAR-4 ovarian 41.2% | SK-OV-3 ovarian 76.6% | IGROV1 ovarian 28.6% | OVCAR-3 ovarian 48.7% | HS 578T breast 70.8% | NCI/ADR-RES ovarian 104% | T-47D breast 14.7% | BT-549 breast 55.5% | MDA-MB-435 melanoma 41.8% | SW-620 colon 58% | MCF7 breast 47.7% | HCT-116 colon 33.2% | HCC-2998 colon 64.9%
active: SR leukemia 0.217% | RPMI-8226 leukemia -23.1%

C=C1C(=O)O[C@H]2[C@H]1CC/C(COC(=O)/C=C/c1c[nH]c3ccccc13)=C\CC[C@@]1(C)O[C@@H]21
inactive: SK-OV-3 ovarian 50.8%
active: SR leukemia -19.7% | RPMI-8226 leukemia -34.3% | OVCAR-8 ovarian -34.4% | OVCAR-5 ovarian -42.1% | OVCAR-4 ovarian -91.9% | IGROV1 ovarian -69.7% | OVCAR-3 ovarian -91.5% | HS 578T breast -6.76% | NCI/ADR-RES ovarian -26.9% | T-47D breast -68.3% | BT-549 breast -69.6% | MDA-MB-435 melanoma -88.5% | SW-620 colon -74.7% | MCF7 breast -40.1% | HCT-116 colon -83.8% | HCC-2998 colon -88.1% | KM12 colon -51.6%
